hcDAF12 agonist: H. contortus DAF-12 nuclear receptor activators, primary screen, cell-based, luminescence, HEK293, lit1-tk-luc reporter; HEK293 hcDAF-12 lit1-tk-luc reporter; 0% DMSO, 100% Δ7-dafachronic acid; activation, % at 6.8 µM; 370,000 compounds, 1.4% hits;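 active means activation above the mean of all tested compounds plus 3 SD, cut at about 5.5% in these data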;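 further: 100% = response to 3 µM Δ7-dafachronic acid high control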
ssDAF12 agonist: S. stercoralis DAF-12 nuclear receptor activators, primary screen, cell-based, luminescence, HEK293, GRIP1 co-expression, lit1-tk-luc | activation, % at 6.8 µM | HEK293 ssDAF-12/GRIP1 lit1-tk-luc reporter; % of 3 µM dafachronic acid response | 370,000 compounds, 1% hits | AID 652126, 2013 | Nuclear hormone receptor DAF-12 (Strongyloides stercoralis);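 active means activation above the mean over all tested compounds plus 3 SD, cut at about 0.9% in these data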;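 further: 0% = DMSO-only wells and 100% = 3 µM delta7-dafachronic acid wells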
hgDAF12 agonist: H. glycines DAF-12 receptor agonists, primary screen, cell-based, luminescence, HEK293, GAL4 fusion, UAS-luciferase. Nuclear hormone receptor DAF-12 (Heterodera glycines), GAL4 fusion. activation, % at 6.8 µM. HEK293 GAL4-hgDAF12 UAS-luciferase reporter, agonist luminescence; normalized to butyrate control. 370,000 compounds, 1.8% hits;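 active means activation above a cutoff set at the mean of all screened compounds plus 3 SD, cut at about 10% in these data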;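 further: 0% = DMSO wells and 100% = sodium butyrate wells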
DAX1 inh-1: DAX1 (NR0B1) inhibitors, primary screen, cell-based, HEK293, Gal4-DAX1, luciferase luminescence. Nuclear receptor subfamily 0 group B member 1 (Homo sapiens), P51843. HEK293 Gal4-DAX1 luciferase reporter. inhibition, % at 6.75 µM. 340,000 compounds, 0.99% hits. AID 504766, 2011;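 active means inhibition above the mean over all tested compounds plus 3 SD, cut at about 4.2% in these data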;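 further: 0% = DAX1-transfected cells with DMSO and 100% = empty-vector control cells with DMSO; inhibition shows as a rise in luminescence from relieved DAX1 repression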
Target sequence (P51843 207-470 limits assumed): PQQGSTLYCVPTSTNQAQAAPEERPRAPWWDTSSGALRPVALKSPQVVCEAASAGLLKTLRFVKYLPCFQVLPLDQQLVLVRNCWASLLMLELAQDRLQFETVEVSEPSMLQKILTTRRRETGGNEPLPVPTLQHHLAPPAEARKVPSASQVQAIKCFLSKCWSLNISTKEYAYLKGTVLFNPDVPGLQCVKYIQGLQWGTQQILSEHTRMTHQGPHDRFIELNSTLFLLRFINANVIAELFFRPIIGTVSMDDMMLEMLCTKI
DAX1 inh-2: DAX1 (NR0B1) inhibitors on StAR promoter, primary screen, cell-based, luminescence, SF-1 (NR5A1), full-length DAX-1; HEK293T StAR-luciferase reporter, SF-1/DAX-1 repression relief; 370,000 compounds, 1.1% hits; inhibition, % at 6.8 µM;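 active means inhibition above the mean over all tested compounds plus 3 SD, cut at about 3.6% in these data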;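 further: 0% = DAX-1 cells with DMSO and 100% = cells lacking DAX-1 with DMSO; higher inhibition means more luminescence from relief of DAX-1 repression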
DAX1 inh confirm: DAX1 (NR0B1) inhibitors relieving SF-1 repression, confirmation, cell-based, luminescence, HEK293T, full-length DAX-1, SF-1 activated StAR promoter; shares compounds with DAX1 inh-2; HEK293T StAR-promoter luciferase reporter, SF-1/DAX-1 repression; inhibition, % at 6.8 µM; 2,400 compounds, 87% hits;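 active means inhibition above the average of every tested compound plus 3 SD, cut at about 3.8% in these data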;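 further: 0% = DAX-1 cells with DMSO and 100% = no DAX-1 control cells with DMSO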
SF1 AF2mut Luc: StAR reporter signal changes without DAX1, counter-screen for DAX1 inhibitor project, cell-based, luminescence, AF-2 mutant SF-1, transactivation. AID 652136, 2013. inhibition, % at 6.8 µM. 2,400 compounds, 78% hits. shares compounds with DAX1 inh-2. HEK293 StAR-luciferase, SF-1 AF2 mutant;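 active means inhibition above the mean of all tested compounds plus 3 SD, cut at about 3% in these data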;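 further: 0% = DAX-1 transfected cells with DMSO and 100% = cells without DAX-1 with DMSO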
LXRb hcDAF ctr: LXR agonists, Gal4 luciferase reporter, confirmation, counter-screen for hcDAF-12 agonist project, cell-based, luminescence, HEK293, H. contortus campaign. shares compounds with hcDAF12 agonist. HEK293 Gal4-LXR tk-luc reporter, 24 h; normalized: DMSO 0%, positive control 100%. activation, % at 6.8 µM. 3,400 tested, under 10 active;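 active means mean percent activation of the reporter above a cutoff set as the average over tested compounds plus their standard deviation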
Target sequence (P55055 whole entry, looked up, the tested form may be a part): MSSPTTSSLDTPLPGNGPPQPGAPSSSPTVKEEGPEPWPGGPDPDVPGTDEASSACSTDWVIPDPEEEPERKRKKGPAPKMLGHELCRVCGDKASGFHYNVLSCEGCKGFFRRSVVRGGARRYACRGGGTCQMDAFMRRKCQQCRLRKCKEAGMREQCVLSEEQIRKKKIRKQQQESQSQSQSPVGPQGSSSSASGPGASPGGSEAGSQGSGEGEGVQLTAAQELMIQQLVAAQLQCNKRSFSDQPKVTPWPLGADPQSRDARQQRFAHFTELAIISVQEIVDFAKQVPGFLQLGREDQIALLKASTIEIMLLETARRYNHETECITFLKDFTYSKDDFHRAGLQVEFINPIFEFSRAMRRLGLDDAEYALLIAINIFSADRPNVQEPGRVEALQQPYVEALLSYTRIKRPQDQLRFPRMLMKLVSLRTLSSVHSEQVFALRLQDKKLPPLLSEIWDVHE
hcDAF12 conf: H. contortus DAF-12 receptor agonists, confirmation, cell-based, luminescence, HEK293, lit1-tk-luc, triplicate; activation, % at 6.8 µM; 3,400 compounds, 61% hits; shares compounds with hcDAF12 agonist; AID 743032, 2013; HEK293 hcDAF-12 lit1-tk-luc reporter; % of Δ7-dafachronic acid response;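 active means mean activation across triplicate tests above the threshold derived from the earlier primary screen, cut at about 5.5% in these data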;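 further: 0% = DMSO only wells and 100% = 3 µM Δ7-dafachronic acid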
hgDAF12 ag: H. glycines DAF-12 receptor agonists, confirmation, cell-based, luminescence, HEK293, GAL4-LBD fusion. shares compounds with hgDAF12 agonist. HEK293 GAL4-hgDAF12 luciferase reporter, agonist mode; percent of butyrate response. activation, % at 6.8 µM. 3,300 compounds, 80% hits;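 active means mean activation over triplicate wells above the hit cutoff derived from the earlier primary screen, cut at about 11% in these data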;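 further: 0% = DMSO low control and 100% = 2 mM sodium butyrate high control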
LXRb DAF12 ctr: LXR agonists, Gal4 luciferase reporter, confirmation, counter-screen for hgDAF-12 agonist project, cell-based, luminescence, HEK293, H. glycines campaign. 24 h. activation, % at 6.8 µM. shares compounds with hgDAF12 agonist. AID 743051, 2013. 3,300 tested, under 10 active;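 active means mean activation of the triplicate above a set limit carried over from the primary screen, none filed active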
* = called active by the depositor; ! = a repeat was not active. Sampled rows, rich in hits. Any-hit rate of the full collection: about 4.1%.

For Cc1cc2c(nc1C)CCCN2Cc1ccccc1C(F)(F)F the results were hcDAF12 agonist 1, ssDAF12 agonist -2, hgDAF12 agonist 2 and DAX1 inh-2 0.
CS(=O)(=O)N(CC(=O)Nc1ccccc1-c1ccccc1)c1ccccc1 was read as hcDAF12 agonist 0, ssDAF12 agonist -1, hgDAF12 agonist -1, DAX1 inh-1 0 and DAX1 inh-2 0.
Screening COc1ccc(-n2nc3cc(C)c(NC(C)=O)cc3n2)cc1 returned hcDAF12 agonist 5, ssDAF12 agonist 0.9*, hgDAF12 agonist 18*, DAX1 inh-1 1, DAX1 inh-2 4.5*, DAX1 inh confirm 8.4*, SF1 AF2mut Luc 1, hgDAF12 ag 9 and LXRb DAF12 ctr 1.
Screening OC[C@H]1O[C@@H](c2nc(-c3nc(-c4ccc(F)cc4)no3)cs2)[C@H](O)[C@@H]1O returned hcDAF12 agonist 4, ssDAF12 agonist 0, hgDAF12 agonist 13*, DAX1 inh-2 9.8*, DAX1 inh confirm 13*, SF1 AF2mut Luc 7.2*, hgDAF12 ag 16* and LXRb DAF12 ctr 1.
`Cc1ccc(S(=O)(=O)C(C#N)=C2N(C)c3ccccc3N2C)cc1` gave hcDAF12 agonist 0, ssDAF12 agonist -1, hgDAF12 agonist -1, DAX1 inh-1 0 and DAX1 inh-2 -1.
COc1ccc(-c2cc(NC=O)c3ncc(-c4cccc(C(C)=O)c4)n3c2)cc1 was read as hcDAF12 agonist -2, ssDAF12 agonist -2, hgDAF12 agonist -2 and DAX1 inh-2 -2.
For CCc1nnc(NC(=O)CCC(=O)Nc2ccccc2)s1 the results were hcDAF12 agonist 1, ssDAF12 agonist -1, hgDAF12 agonist 0, DAX1 inh-1 1 and DAX1 inh-2 1.
`CC1(C)CC(/C=C/c2ccccc2)=Nc2ccccc2N1` gave hcDAF12 agonist 7.6*, ssDAF12 agonist 1.8*, hgDAF12 agonist 19*, DAX1 inh-1 6.0*, DAX1 inh-2 2, LXRb hcDAF ctr 0, hcDAF12 conf 2, hgDAF12 ag 10 and LXRb DAF12 ctr 0.
For COc1ccc([C@H]2Cc3cc(O)cc(O)c3C(=O)O2)cc1O the results were hcDAF12 agonist 14*, ssDAF12 agonist 2.3*, hgDAF12 agonist 18*, DAX1 inh-1 4, DAX1 inh-2 5.2*, DAX1 inh confirm 20*, SF1 AF2mut Luc 13*, LXRb hcDAF ctr 2, hcDAF12 conf 11*, hgDAF12 ag 25* and LXRb DAF12 ctr 1.
Cc1nc(-c2ccc3c(c2)OCCO3)cs1 was read as hcDAF12 agonist 2, ssDAF12 agonist -1, hgDAF12 agonist 5, DAX1 inh-1 1 and DAX1 inh-2 2.
`O=C(NCCSc1ccccn1)c1ccc(Cl)cc1` gave hcDAF12 agonist 5, ssDAF12 agonist 0, hgDAF12 agonist 21*, DAX1 inh-1 1, DAX1 inh-2 4.5*, DAX1 inh confirm 10*, SF1 AF2mut Luc 4.8*, hgDAF12 ag 16* and LXRb DAF12 ctr 1.
`C=CCn1c(SCc2cccc(C(F)(F)F)c2)nnc1-c1ccc(OC)cc1` gave hcDAF12 agonist -3, ssDAF12 agonist -2, hgDAF12 agonist 1 and DAX1 inh-2 -1.
For Oc1ccc(-c2nnc(-c3ccc(O)cc3)nn2)cc1 the results were hcDAF12 agonist 6.5*, ssDAF12 agonist 1, hgDAF12 agonist 15*, DAX1 inh-1 -1, DAX1 inh-2 5.5*, DAX1 inh confirm 13*, SF1 AF2mut Luc 8.4*, hgDAF12 ag 21* and LXRb DAF12 ctr 1.
Screening Cc1ccc(/C=C/c2nc3ccccc3c(=O)[nH]2)cc1 returned hcDAF12 agonist 8.7*, ssDAF12 agonist 1.5*, hgDAF12 agonist 16*, DAX1 inh-1 0, DAX1 inh-2 5.8*, DAX1 inh confirm 14*, SF1 AF2mut Luc 4.2*, LXRb hcDAF ctr 2, hcDAF12 conf 9.4*, hgDAF12 ag 18* and LXRb DAF12 ctr 1.
For O=C(N/N=C1/CC2C=CCC12)c1cccs1 (configuration not stated) the results were hcDAF12 agonist 4, ssDAF12 agonist 1.1*, hgDAF12 agonist 15*, DAX1 inh-1 2, DAX1 inh-2 8.3*, DAX1 inh confirm 2, SF1 AF2mut Luc 2, hgDAF12 ag 4 and LXRb DAF12 ctr 0.
Cc1cnc(-c2nnc(N(C)C(=O)c3cccnc3)s2)cn1 was read as hcDAF12 agonist 0, ssDAF12 agonist 0, hgDAF12 agonist 0, DAX1 inh-1 0 and DAX1 inh-2 0.
